Consider 91 compounds from PubChem BioAssay AID463173 (ICCB-Longwood Screening Facility, Harvard Medical School, 2010).

The whole screen tested about 52,000 compounds, of which about 4,300 (8.3%) were called active. Only a selection was taken, and actives are over-represented in it overall. Unmarked numbers belong to inactive results. Rule as the data show it: active = survival mostly below about 52% (no sharp cut-off); inactive = mostly above about 56%.

This assay concerns DeltatarO mutant. Description: growth inhibition of S. aureus wild type versus tarO mutant, primary screen, teichoic acid synthesis inhibitors, RN4220, OD600 (AID 463173). The note with it: OD600, 18 h, stronger effect = lower value, screened at 18.75 µg/mL (by protocol).
In the case of `CS(=O)(=O)Nc1ccc(-c2nc3ccccc3s2)cc1`, the survival is 48%.
Next, `CCOc1ccc(NC(=O)c2oc3ccccc3c2NC(=O)COc2cccc(OC)c2)cc1`: 78%.
Next, `CCOc1ccc(OCC)c(NC(=O)C(NS(=O)(=O)c2cccs2)c2ccccc2)c1` (stereo unspecified): 66%.
Next, `Cc1c(CCNS(=O)(=O)c2ccccc2)sc2nc(-c3ccc(Cl)cc3)nn12`: 6% (active).
In the case of `COC(=O)CN1C(=O)CSc2ccc(S(=O)(=O)Nc3cccc(Br)c3)cc21`, the survival is 37% (active).
For the compound `COC(=O)c1cc(NC(=O)c2sc3ncn(Cc4cccc(F)c4)c(=O)c3c2C)cc(C(=O)OC)c1`, the survival was 92%.
Next, `COc1ccc(CCNC(=O)C(=O)NCC(c2cccs2)S(=O)(=O)c2cccs2)cc1` (stereo unspecified): 78%; `CCOC(=O)CC(NC(=O)CCc1c(C)nc2cc(-c3ccccc3)nn2c1C)c1ccc(C)cc1` (stereo unspecified): 109%.
Next, `Cc1ccc2c(c1)C(c1ccc(F)cc1)N(C(=O)c1ccc(S(=O)(=O)N3CCCCC3)cc1)CC(=O)N2` (stereo unspecified): 178%; `CCN(c1ccccc1)S(=O)(=O)c1ccc(F)c(C(=O)Nc2ccc(C)cc2)c1`: 100%; `Cc1cc(NS(=O)(=O)c2ccc(NC(=O)COc3c(C)cc(Br)cc3C)cc2)no1`: 110%.
Next, `CCCS(=O)(=O)NCCc1sc2nc(-c3ccc(F)cc3)nn2c1C`: 76%; `Cc1nc2nc(NCc3ccccc3Cl)[nH]n2c(=O)c1Cc1ccccc1`: 83%; `CCc1ccc(S(=O)(=O)Nc2cc3c(C(=O)OCc4ccccc4)c(C)oc3c3ccccc23)cc1`: 60%.
As to `N=c1n(CCO)c2ccccc2n1CCOc1ccc(F)cc1`, the survival was 40% (active).
Consider `Cc1cc2c(cc1S(=O)(=O)Nc1cccc(C#N)c1)OCC(=O)N2`, for which the survival was 93%.
Next, `CCc1ccc(NC(=O)[C@H](Cc2ccccc2)N2Cc3ccccc3C2=O)cc1`: 88%; `CC1CN(C(=O)N2CCC(C(=O)NC3CCCCCC3)CC2)c2cc(Cl)ccc2O1` (stereo unspecified): 61%.
For `Cc1cc(C)cc(N(C)S(=O)(=O)c2nnc(NC(=O)COc3ccc(C)c(C)c3)s2)c1` the value was 30% (active).
Next, `CCOC(=O)c1cccc(Nc2c3c(nc4ccccc24)CCC3)c1`: 68%; `CCCCSCCCNC(=O)C1CCN(Cc2nc(-c3ccc(CC)cc3)oc2C)CC1`: 46% (active); `CN(C)c1ccc(NC(=O)CN2CCN(CC(=O)Nc3ccc(Br)cc3)CC2)cc1`: 80%.
`O=C(CSc1nnc(-c2cccc(F)c2)o1)N1c2ccccc2Sc2ccccc21`: the survival was 114%.
Next, `CCOC(=O)c1ccc(N2C(=O)c3n[nH]c(-c4ccco4)c3C2c2ccc(O)cc2)cc1` (stereo unspecified): 40%; `Cc1ccc(NC(=O)Cn2ncn3c(cc4ccccc43)c2=O)cc1F`: 84%; `O=C(c1ccccc1)n1nc(-c2ccco2)nc1NCc1ccccc1Cl`: 103%.
Next, `O=C(c1ccc2c(c1)OCCO2)C1CCCCC1`: 83%; `CN1CCN(CC(=O)NCCc2ccc(F)cc2)CC1`: 83%; `O=c1c2sc3ccccc3c2n(Cc2ccccc2)c(=O)n1CCc1ccccc1`: 71%.
For `CCOC(=O)c1c(SCC(=O)Nc2nc3ccc(C)cc3s2)nc(=O)[nH]c1C` the value was 70%; for `CN(c1ccc(O)cc1)c1nc(-c2cccs2)cs1`, 1% (active).
As for `CCN1c2ccccc2-c2nc(SCC(=O)Nc3cc(C)c(Cl)cc3OC)ncc2S1(=O)=O`, the survival is 91%.
For `Cc1oc2c(c1C(=O)Nc1ccc(OC(F)(F)F)cc1)C1=NCCN1C=N2` the value was 80%; for `CC1CCc2[nH]nc(C(=O)O)c2C1` (stereo unspecified), 93%.
For the compound `Nc1c(S(=O)(=O)Cc2ccccc2)sc2nc3c(cc12)CCCC3`, the survival was 49%.
Next, `CCn1cc(C(=O)OCC(=O)Nc2cc(C)cc(C)c2)c(=O)c2ccc(C)nc21`: 64%; `CCOCCCNC(=O)C(c1ccccc1)N(Cc1ccc2c(c1)OCO2)C(=O)c1ccc(NC(C)=O)cc1` (stereo unspecified): 51%; `COc1ccc(Nc2c(-c3ccc(C)o3)nc3ccc(Cl)cn23)cc1`: 65%.
For `O=C(Nc1cccc(Cl)c1)C1CCCN(c2ncnc3c2nc2n3CCCCC2)C1` (stereo unspecified) the value was 17% (active).
With `CCOC(=O)c1ccc(N2C(=O)c3n[nH]c(-c4ccco4)c3C2c2ccc(O)c(OCC)c2)cc1` (stereo unspecified), the survival is 69%.
For `Cc1ccc(S(=O)(=O)c2cn(C)c3cc(N4CCCC4)c(F)cc3c2=O)c(C)c1` the value was 67%.
Next, `COc1cccc(N2CC(NC(=O)c3cccc(OC)c3OC)CC2=O)c1` (stereo unspecified): 115%; `COc1ccc(C)cc1NC(=O)C1CCN(S(=O)(=O)c2ccc3[nH]c4c(c3c2)CCCCC4)CC1`: 94%; `Cc1ccc(NC(=O)c2oc3ccc(S(=O)(=O)N(C)C4CCCCC4)cc3c2C)cc1Cl`: 95%.
On to `O=C(COc1ccc(F)cc1)Nc1ccc2nc(SCCOc3ccccc3)sc2c1`, for which the survival was 87%.
Next, `Cc1ccc(NC(=O)c2cc3c(Cl)nc4ccc(C)cc4c3s2)c(Cl)c1`: 68%; `Cc1ccccc1Nc1c(-c2ccc(N3CCOCC3)cc2)nc2ccc(Br)cn12`: 74%; `Cc1ccccc1CNCCSc1nnnn1C`: 84%.
Next, `CCOC(=O)c1ccc(NS(=O)(=O)c2ccc3c(c2)CCN3C(=O)CC)cc1`: 79%; `CC1CCN(C(=O)Cn2c(SCC(=O)Nc3ccc(F)cc3)nc3ccccc32)CC1`: 96%.
For `COc1ccc(CNC(=O)C(CC(C)C)N2Cc3ccccc3C2=O)cc1` (stereo unspecified) the value was 126%; for `O=C(Cn1cc(C(=O)c2ccco2)c2ccccc21)Nc1ccc(Br)cc1`, 88%.
Consider `CCOc1ccc(NC(=O)CCc2c(C)nc3cc(-c4ccc(Cl)cc4)nn3c2C)cc1`, for which the survival was 35% (active).
For `CCC(C(=O)Nc1cc(-c2nc3cccnc3s2)ccc1C)c1ccccc1` (stereo unspecified) the value was 37% (active); for `CCC(Sc1nncn2c1cc1oc(C)cc12)C(=O)Nc1ccc(F)cc1` (stereo unspecified), 54%.
For `CCc1[nH]nc2c1C(c1ccc(F)c(Oc3ccccc3)c1)C(C#N)=C(N)O2` (stereo unspecified) the value was 80%; for `Cc1ccccc1NC(=O)CN1CCCC1`, 70%; for `COc1ccc(C2CC(=O)c3c([nH]c(C(=O)OC4CCCCCC4)c3C)C2)cc1OC` (stereo unspecified), 81%.
As to `Cc1cccc(-c2nnc(SCC(=O)NC3CCCCC3)o2)c1`, the survival was 82%.
For `N#CCCn1c(=O)n(CCC#N)c(=O)n(CCC#N)c1=O` the value was 79%.
For `CCc1ccc(C2C(C#N)=C(N)Oc3cc(N)ccc32)cc1` (stereo unspecified) the value was 102%.
Next, `Cc1ccn2c(Nc3ccccc3C)c(-c3ccccn3)nc2c1`: 11% (active); `Cn1c(SCc2ccccc2)nnc1-c1ccccc1`: 93%.
In the case of `COc1cccc(-n2c(-c3ccco3)nc3c(cnn3-c3ccc(C)cc3)c2=O)c1`, the survival was 52% (active).
For `COc1ccc(/C=C/c2nc(C#N)c(N3CCCCCC3)o2)cc1OC` the value was 45% (active); for `O=C(Cn1ncc2c3ccccc3n(Cc3cccc(Cl)c3)c2c1=O)NCCC1=CCCCC1`, 90%.
Next, `CC(C)(C)OC(=O)N1CCC(c2c(C(=O)Nc3cccc(C(F)(F)F)c3)cnn2-c2ccc(F)cc2F)CC1`: 61%.
Next, `COc1ccc(S(=O)(=O)N2CCC(C(=O)NC(C)c3ccccc3)CC2)cc1` (stereo unspecified): 79%.
With `CCOc1cccc(C2c3c(oc4cc(C)c(C)cc4c3=O)C(=O)N2c2nc(C)c(C)s2)c1` (stereo unspecified), the survival was 74% (active).
For `CCS(=O)(=O)c1ncc(N(Cc2ccccc2)Cc2ccco2)c(C(=O)Nc2ccc(C)c(C)c2)n1` the value was 52%.
In the case of `CCCNC(=O)N1[C@H](c2cccs2)[C@@H](C)C(=O)[C@@H](C)[C@@H]1c1cccs1`, the survival was 107%.
As to `Cc1ccc(NC(=O)N2CC3CCCN3c3ccccc32)cc1C` (stereo unspecified), the survival was -4% (active).
For `CC(C)C(=O)NS(=O)(=O)c1ccc(NC(=O)c2ccco2)cc1` the value was 90%; for `CCCn1c(NCc2ccccc2F)nc2ccccc21`, 90%.
Regarding `Cc1ccc(-c2nn(-c3ccccc3)c3[nH]c(=O)c(CNCCN4CCOCC4)cc23)cc1`, the survival was 115%.
For `COc1cc(NC(=O)Nc2nnc(N3CCCCC3)s2)cc(OC)c1` the value was 68%; for `CCOC(=O)C1CCCN(S(=O)(=O)c2ccc(Cl)cc2)C1` (stereo unspecified), 95%.
Consider `CCCCCc1ccc(-c2ccc(C(=O)Oc3ccc(C(=O)OC)cc3)cc2)nc1`, for which the survival was 71%.
For `O=C(NCC(c1ccco1)S(=O)(=O)c1cccs1)c1ccc(Cl)cc1` (stereo unspecified) the value was 102%; for `c1ccc(Cn2nnnc2C(c2cccs2)N(Cc2cccnc2)Cc2ccco2)cc1` (stereo unspecified), 64%; for `CCOC(=O)C1=C(CN2CCN(c3ccccc3OC)CC2)NC(=O)NC1c1ccccc1` (stereo unspecified), 70%.
As for `COc1cccc(NC(=O)CN2CCCN(S(=O)(=O)c3ccc(Br)cc3)CC2)c1`, the survival is 58%.
For `COc1ccccc1CCNC(=O)Cc1c(C)c2cc3c(C(C)(C)C)coc3c(C)c2oc1=O` the value was 101%; for `COc1cccc(NC(=O)c2csc3c2CCCCC3)c1`, 37% (active); for `Cc1ccc(OCCCCn2cnc3ccccc32)cc1`, 11% (active).
For `Cc1ccc(NC(=O)CSc2nncn2C)c(C)c1` the value was 75%.
Next, `CCOC(=O)c1cc2sccc2n1CC(=O)NC1CCC(C)CC1` (stereo unspecified): 95%; `NC(=O)C1CCN(C(=O)Cn2c(-c3cccs3)cc3ccccc32)CC1`: 73%; `CCN(CC)c1ccc(NC(=O)c2sc3nc4c(cc3c2N)CN(C)CC4)cc1`: 181%.
With `CCOc1ccc(CNC(=O)c2ccc3c(c2)nc2n3CCC(C)C2)cc1OC` (stereo unspecified), the survival was 73%.
Next, `CCN1CCN(C(c2cccc(F)c2)c2c(O)cc(C)n(CCOC)c2=O)CC1` (stereo unspecified): 73%.
